DT40 TDP1 CPT = DT40-hTDP1 cell growth loss with CPT; chicken DT40 Tdp1-/-;hTDP1 cells + 20 nM CPT, ATP luminescence, 48 h; Potency, µM (titrated, usually from 46.2 µM), actives largely listed as inhibitors; hit rate 12% among 420,000; also: nearly all actives have a fitted effect of over 55% in size
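Chicken DT40 Tdp1-/- cells complemented with human TDP1, 400 cells/well, exposed to compounds plus 20 nM camptothecin for at least 48 h at 37 C; viability read as ATP content by CellTiter-Glo luminescence.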
TDP1 cell noCPT = qHTS for Inhibitors of human tyrosyl-DNA phosphodiesterase 1 (TDP1): qHTS in cells in absence of CPT. DT40 Tdp1-/- hTDP1 cells, no CPT, ATP luminescence, 48 h. Potency, µM (top dose mostly 46.2 µM), usual class: inhibitors. hit rate 15% among 420,000. AID 686978, 2013; also: nearly all actives have a fitted effect of over 55% in size
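A cellular qHTS used chicken DT40 cells lacking endogenous Tdp1 but carrying stably transfected human TDP1. Compounds were applied without camptothecin, and cell growth kinetics were judged by ATP-dependent luminescence after ≥48 hr.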
TGFb inhibitor = TGF-b pathway inhibition; HepG2 CAGA-GFP TGF-b/SMAD3 reporter, GFP fluorescence, 18 h; TGF-beta stimulated, 500 pg/mL final; Potency, µM (top dose mostly 46.1 µM), hits mostly inhibitors; hit rate 1.2% among 410,000; AID 588855; also: nearly all actives have a fitted effect of over 65% in size
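Cell-based qHTS in HEPG2 carrying a CAGA-GFP Smad reporter; compounds added before 500 pg/mL final TGF-beta, 18 h incubation at 37 degrees C, GFP fluorescence quantified per cell by imaging cytometry.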
ASM inhibitor = blocks human secretory acid sphingomyelinase. placental ASM, HMU-PC fluorogenic substrate, 60 min. Potency, µM (top dose mostly 57.5 µM), hits mostly inhibitors. hit rate 0.006% among 340,000
Target sequence (P17405 47-631 limits assumed): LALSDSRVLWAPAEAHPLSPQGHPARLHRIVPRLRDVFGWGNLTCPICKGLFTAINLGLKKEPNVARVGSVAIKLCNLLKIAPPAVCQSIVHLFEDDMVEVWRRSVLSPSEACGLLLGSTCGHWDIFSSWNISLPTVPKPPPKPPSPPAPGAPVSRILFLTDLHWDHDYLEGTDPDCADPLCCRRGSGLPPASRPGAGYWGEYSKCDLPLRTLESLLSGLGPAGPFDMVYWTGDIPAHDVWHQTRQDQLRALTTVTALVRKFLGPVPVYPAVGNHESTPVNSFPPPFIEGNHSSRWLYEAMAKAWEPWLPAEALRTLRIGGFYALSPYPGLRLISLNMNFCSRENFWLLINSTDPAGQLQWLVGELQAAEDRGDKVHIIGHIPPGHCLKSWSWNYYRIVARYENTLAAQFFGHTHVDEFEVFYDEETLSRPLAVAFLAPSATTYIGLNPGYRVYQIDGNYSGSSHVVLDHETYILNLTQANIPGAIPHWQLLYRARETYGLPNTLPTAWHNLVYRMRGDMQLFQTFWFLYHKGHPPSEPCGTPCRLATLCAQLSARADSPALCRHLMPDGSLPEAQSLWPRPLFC
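qHTS format. ASM enzyme prepared from human placenta hydrolyses the fluorogenic substrate HMU-PC0 (9 uM final) over 60 min at 37 °C after a 10 min compound preincubation.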
IL-1B inflam inh = inflammasome signaling inhibition, IL-1 beta readout; THP-1 LPS/ATP IL-1B secretion, AlphaLISA, 16 h; stronger effect = lower value; activity change, % at 57.5 µM; hit rate 4.7% among 360,000; in the data active = activity change below about -50%; inconclusive = mostly about -30% to -49%
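THP-1 cells pretreated 1 hr with compounds (up to 57.5 uM final), then stimulated with LPS (250 ng/mL final) plus ATP (1.25 mM final); secreted IL-1B measured by AlphaLISA after 16 hr, decreased signal indicating inhibition.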
HepG2 tox = kills HepG2 cells in TGF-b inhibitor counter-screen; Potency, µM (doses to about 46.1 µM), most hits filed as cytotoxic; AID 588856; HepG2 CAGA-GFP viability, ATP luminescence, 18 h; hit rate 0.76% among 410,000
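HepG2 CAGA-GFP cells (1000/well, DMEM with 1% FBS) received compound, then TGF-beta at 500 pg/mL final, and were incubated 18 hours at 37 degrees C. Viability was read by CellTiter-Glo luminescence. Media-only wells were set as complete cell-killing and DMSO as no toxicity.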
Of the large screens only hits and unclear results are named; the others gave an inactive call. Most compounds without a hit are left out; they make up all but 19% or so of the library. Unless noted, calls follow the shape of the dose curve; as a rule, active = well fitted curve in the direction sought with a large enough effect; inconclusive = small, poorly fitted or top-dose-only effect, or another doubt; inactive = no such curve, though single readings can be large; an effect the other way counts as inactive or inconclusive.

CC1=C(C(=O)N2CCCCCC2)CC(CC(=O)NCCCCc2ccccc2)C(=O)N1CCC1=CCCCC1 (stereo not given)	DT40 TDP1 CPT 23µM, TDP1 cell noCPT 18µM, IL-1B inflam inh -67 (no result: TGFb inhibitor, ASM inhibitor, HepG2 tox)
COc1cc(C(O)c2nc(-c3cccc(C(F)(F)F)c3)cs2)ccc1F (stereo not given)	DT40 TDP1 CPT 16µM, TDP1 cell noCPT inconclusive, TGFb inhibitor 13µM, IL-1B inflam inh inconclusive, HepG2 tox 11µM (no result: ASM inhibitor)
COc1ccc(/C=N/Nc2nc(N3CCCC3)nc(N3CCCC3)n2)c(OC)c1OC	none
COc1ccc(C(CNC(=O)c2oc3ccc(Cl)cc3c2C)N2CCCCC2)cc1 (stereo not given)	DT40 TDP1 CPT 16.4µM, TDP1 cell noCPT 23.1µM
COCCOc1ccc(C(F)(F)F)cc1NC(=O)c1ccccc1	none
Cc1ccc(NC(=O)COc2ccc(-c3nnco3)cc2)cc1S(=O)(=O)N1CCOCC1	DT40 TDP1 CPT inconclusive, TDP1 cell noCPT 13µM
Cc1cc(C)cc(N=C2NC(=O)/C(=C/c3cccs3)S2)c1	DT40 TDP1 CPT inconclusive, TDP1 cell noCPT 13µM
COc1cc(OC)cc(-c2c(-c3cccs3)c3cc(-c4cc(OC)c(OC)c(OC)c4)ccc3n2C)c1	DT40 TDP1 CPT inconclusive
COC(=O)c1ccc([C@H]2Nc3ccc(S(=O)(=O)Nc4ccc(F)cc4)cc3[C@H]3C=CC[C@H]32)cc1	DT40 TDP1 CPT 3.7µM, TDP1 cell noCPT 3.3µM, TGFb inhibitor inconclusive (no result: ASM inhibitor, IL-1B inflam inh)
COc1cccc(CN(C)C(=O)C2CSC3(C)CCC(=O)N23)c1OC (stereo not given)	none
O=C(NCc1ccccc1)C1C(=O)Nc2ccccc2C(=O)N1Cc1ccccc1 (stereo not given)	TDP1 cell noCPT inconclusive (no result: TGFb inhibitor, ASM inhibitor, HepG2 tox)
Clc1ccc(-c2csc(Nc3cccnc3)n2)cc1	IL-1B inflam inh -80
COC1(C(F)(F)F)NC(=O)N(c2ccc(F)cc2)C1=O (stereo not given)	none (no result: ASM inhibitor, IL-1B inflam inh)
Cc1ccc(C)c(CN2C(=O)c3ccccc3S(=O)(=O)c3ccc(C(=O)Nc4cc(F)ccc4F)cc32)c1	none (no result: DT40 TDP1 CPT, TDP1 cell noCPT, ASM inhibitor, IL-1B inflam inh)
Cc1onc(C(=O)N2CCOCC2)c1[N+](=O)[O-]	none
Cn1c(=O)oc2ccccc2c1=O	none
Nn1c(SCC(=O)Nc2ccc(S(N)(=O)=O)cc2)nnc1C(F)(F)F	none
COc1cc(/C=N/N(C)C)ccc1OC(=O)c1cccs1	none
Cc1ccc(S(=O)(=O)c2nc(-c3ccccc3Cl)oc2NCCCN2CCOCC2)cc1	DT40 TDP1 CPT inconclusive, TDP1 cell noCPT 25.9µM
Cc1cc(Br)c(OCc2ccc(C(=O)N/N=C/c3ccc[nH]3)cc2)c(Br)c1	DT40 TDP1 CPT inconclusive, TDP1 cell noCPT inconclusive, TGFb inhibitor 1.1µM, IL-1B inflam inh -62
CC(=O)Nc1cc(C(=O)N2CCSCC2)cc2ncn(CCc3ccccn3)c12	none (no result: TGFb inhibitor, ASM inhibitor, IL-1B inflam inh, HepG2 tox)
CC12CC(NC(=O)N1c1cccc(C(=O)NCc3ccccn3)c1)c1ccccc1O2 (stereo not given)	none
COc1ccc(NS(=O)(=O)c2ccc(NC(=O)C3CCCO3)cc2)cc1 (stereo not given)	DT40 TDP1 CPT inconclusive, TDP1 cell noCPT inconclusive
COc1ccccc1N(C(=O)c1snc(C(N)=O)c1N)C(C(=O)NC1CCCC1)c1ccco1 (stereo not given)	DT40 TDP1 CPT inconclusive, TGFb inhibitor inconclusive
COc1ccc(Cl)cc1C(=O)CSc1nnnn1C1CCCCC1	DT40 TDP1 CPT inconclusive, TDP1 cell noCPT 18µM
CC(=O)Nc1nnc([N+](=O)[O-])s1	DT40 TDP1 CPT 18.4µM, TDP1 cell noCPT 18.4µM, TGFb inhibitor inconclusive (no result: ASM inhibitor)
OC[C@@H]1CN(Cc2ccc(Cl)cc2)C[C@H](n2cnc3c(NCc4ccco4)ncnc32)O1	DT40 TDP1 CPT inconclusive (no result: ASM inhibitor)
CCN1C[C@@H]2[C@@H]3C(=O)N(C)C(=O)[C@@H]3[C@](C)(C1=O)N2C(=O)c1ccc(Cl)cc1	none
CCOC(=O)c1c(C)oc2c1c(C(c1ccncc1)N1CCOCC1)c(O)c1ccccc12 (stereo not given)	DT40 TDP1 CPT 21µM, TDP1 cell noCPT inconclusive
O=C1C=C(c2cccc(Br)c2)C[C@@H](c2ccc(Cl)cc2)C1	DT40 TDP1 CPT 16µM, TDP1 cell noCPT inconclusive, TGFb inhibitor inconclusive
Cc1cc(C)c(CN2CCN(C(=O)Cn3ccc(N)nc3=O)CC2)c(C)c1	none
Cc1cc(C)nc(/N=C(\N)Nc2ccc(F)c([N+](=O)[O-])c2)n1	DT40 TDP1 CPT inconclusive, TDP1 cell noCPT inconclusive, IL-1B inflam inh -92
CCOc1ccc2cc(C(=O)c3ccccc3)c(=O)oc2c1	none (no result: ASM inhibitor)
CC(CN(C)Cc1ccccc1)OC(=O)c1ccc(F)cc1 (stereo not given)	DT40 TDP1 CPT 15µM, TDP1 cell noCPT 10µM
COc1ccc(CCNC(=O)c2ccc(N3CCCCS3(=O)=O)cc2)cc1OC	none
NC(=O)NCCC[C@H](N)C(=O)O	none (no result: TGFb inhibitor, ASM inhibitor, IL-1B inflam inh, HepG2 tox)
O=C(CC1C[C@H](C(=O)N2CCOCC2)[C@@]2(CCC3CCCC3)c3[nH]c4ccccc4c3CCN2C1=O)NCCc1ccccn1 (stereo not given in full)	DT40 TDP1 CPT 21µM, TDP1 cell noCPT inconclusive
NNC(=O)c1csc(Cc2c(Cl)sc3ccc(Cl)cc23)n1	TDP1 cell noCPT inconclusive
CCc1nc2ccc(C(=O)N(C)C(C)C)cn2c1N(CC)Cc1cccc(Br)c1	DT40 TDP1 CPT inconclusive, TDP1 cell noCPT 14.6µM (no result: ASM inhibitor)
C=CCn1c(N)c(C(=O)Nc2ccc(C)c(C)c2)c2nc3ccccc3nc21	TDP1 cell noCPT inconclusive
COC(=O)CCC(=O)N1CCCC(CO)(Cc2ccccc2F)C1 (stereo not given)	none
CC(=O)N1c2ccc(S(=O)(=O)NCCC(=O)NC3CCC(C)CC3)cc2CC1C (stereo not given)	none
CC[C@H](C)[C@@H](NC(=O)O[C@@H]1C(=O)c2cc(OC)ccc2O[C@H]1c1ccc(OC)c(Br)c1)C(=O)OC	DT40 TDP1 CPT inconclusive, TDP1 cell noCPT 18µM, TGFb inhibitor inconclusive, IL-1B inflam inh inconclusive
Cc1ccccc1/C=N/N1C(=O)CSC1=S	none
Cc1ccc(COC(=O)c2ccc3ccccc3n2)cc1	none
COc1ccc(NC(=O)CCNS(=O)(=O)c2ccc3c(c2)CC(C)N3C(C)=O)cc1 (stereo not given)	none
COc1ccc(S(=O)(=O)N2CCN(c3ccc4nnc(-c5ccccc5)n4n3)CC2)cc1	DT40 TDP1 CPT 12µM, TDP1 cell noCPT inconclusive, TGFb inhibitor inconclusive
COc1ccc(C)cc1NC(=O)CCNC(=O)Cn1cnc2ccccc2c1=O	none
Cc1c(C(=O)Nc2ccc(Nc3ccccc3)cc2)cccc1[N+](=O)[O-]	DT40 TDP1 CPT 9.2µM, TDP1 cell noCPT 8.2µM, IL-1B inflam inh inconclusive
